This note sets out measurements from PubChem BioAssay AID951 (NMMLSC, 2007).

As usually defined, the inhibition is the drop in the measured response relative to a control, in per cent.

About 140 (0.074%) of roughly 190,000 compounds were called active. The sample holds actives, similar compounds and a random draw of the others, so the mix is not that of the screen. Cut-off read from the data, not from the text of the source: active = inhibition above about 40%.

The target in this assay is Bcl-2-like protein 10 (Homo sapiens) (UniProt Q9HD36). Briefly: Bcl-B and Bim peptide interaction disruptors – biochemical, multiplexed, human Bcl-2 family, primary screen (AID 951).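 Note: 0% = tracer peptide without compound and 100% = reference inhibitor peptide.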 The following applies: bead-based flow cytometry, Bim peptide-Bcl-B binding; at 10 µM; stronger effect = higher value.
Sequence of Bcl-2-like protein 10 (Homo sapiens) (Q9HD36 whole entry, looked up): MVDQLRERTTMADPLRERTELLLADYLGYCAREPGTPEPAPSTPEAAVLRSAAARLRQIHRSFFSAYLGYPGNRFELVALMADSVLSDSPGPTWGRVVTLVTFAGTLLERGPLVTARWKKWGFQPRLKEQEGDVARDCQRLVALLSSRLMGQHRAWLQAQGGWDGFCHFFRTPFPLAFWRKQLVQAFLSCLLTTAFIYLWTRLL
`CCc1c(SCCC(=O)O)nc2ccccc2c1C`: the inhibition is -7% (inactive).

For the compound `CCOC(=O)N/N=C/c1cccnc1`, the inhibition was -4% (inactive).

With `Cc1cc(Cl)ccc1OCc1nc(-c2ccncc2)no1`, the inhibition was -5% (inactive).

As for `COC(=O)c1sc2[nH]c(=S)n(N)c(=O)c2c1C`, the inhibition is -22% (inactive).

Turning to `CCCCN(CC(=O)NC(C)(C)C)C(=O)C(=O)Nc1ccc2c(c1)OCCO2`, the inhibition was 1% (inactive).

Regarding `CCOc1cc(NC(=S)NCCCOC)c(OCC)cc1NC(=O)c1ccco1`, the inhibition was -11% (inactive).

As for `CC(NC(=O)c1cccc2ccccc12)c1ccc2c(c1)CCCC2` (stereo unspecified), the inhibition is 6% (inactive).

For the compound `COc1ccc(-n2cc(CNC3CCOCC3)c(-c3cccc(F)c3)n2)cc1`, the inhibition was -5% (inactive).

As to `O=C(O)CC1S/C(=N\N=C/c2ccccc2O)N(c2ccc(O)cc2)C1=O` (stereo unspecified), the inhibition is -5% (inactive).

Regarding `CC1CCCC(NC(=O)COC(=O)[C@@H]2CC(O)CN2S(=O)(=O)c2ccc3c(c2)OCCO3)C1C` (stereo partly specified), the inhibition is -1% (inactive).

Consider `Cc1ccccc1NCC(=O)N/N=C\c1ccc([N+](=O)[O-])s1`, for which the inhibition was -3% (inactive).

Regarding `CCOc1cc(NC(=O)CCl)c(OCC)cc1NC(C)=O`, the inhibition is -4% (inactive).

With `Cc1cc(Cl)c(S(=O)(=O)NCCC(=O)O)cc1OCC(N)=O`, the inhibition was -7% (inactive).

Turning to `Cc1ccc(C(=O)N/C(=C/c2cccnc2)C(=O)O)cc1`, the inhibition was -7% (inactive).

As to `CC(=O)NS(=O)(=O)c1ccc(NC(=S)NC(=O)C(C)(C)C)cc1`, the inhibition is -4% (inactive).

In the case of `O=C(CNC(c1ccccc1)c1ccccc1)Nc1ccc(F)cc1`, the inhibition was -8% (inactive).

`CC(=O)C1C(c2ccc(Cl)cc2)c2c(n[nH]c2C)CC1(C)O` (stereo unspecified): the inhibition is -4% (inactive).

Turning to `O=C(NNC(=O)c1ccc(Cl)cc1Cl)c1cccs1`, the inhibition was -1% (inactive).

As for `COC(C(=O)NCc1ccccc1C)c1ccccc1` (stereo unspecified), the inhibition was -11% (inactive).

As for `CCO[C@H]1OC(C(=O)N2CCN(Cc3ccccc3)CC2)=C[C@@H](c2cn(C(C)=O)c3ccccc23)[C@@H]1CCCO`, the inhibition was -3% (inactive).

As for `CCN(CC)S(=O)(=O)c1ccc(N2CCCC2)c(NS(=O)(=O)c2cccs2)c1`, the inhibition is -5% (inactive).

As to `O=c1c(-c2ccccc2)cnc2n1CCS2`, the inhibition was -2% (inactive).

Consider `Cc1ccc2nc(-c3ccncc3)cc(C(=O)Nc3ccc(OC(F)F)cc3)c2c1`, for which the inhibition is 1% (inactive).

In the case of `Cc1c(CN2CCCCC2)c(O)n(CCO)c(=O)c1C#N`, the inhibition was -3% (inactive).

For the compound `O=C(CSc1nncn1-c1cccnc1)N1CCOCC1`, the inhibition is -6% (inactive).

In the case of `Cc1cc(C)c2nc(-c3cccnc3)cc(C(=O)Nc3ccc(S(=O)(=O)Nc4onc(C)c4C)cc3)c2c1`, the inhibition is -1% (inactive).

With `CC(C)(C)c1nnc(N/N=C/c2ccc(O)cc2)n(N)c1=O`, the inhibition was -7% (inactive).

`Cc1ccc(C(=O)Nc2ccc(C)c(S(=O)(=O)N(C)C)c2)s1`: the inhibition was 0% (inactive).

On to `COc1ccc(Cl)cc1N(CC(=O)N1CCCCC1)S(C)(=O)=O`, for which the inhibition is -5% (inactive).

In the case of `Cc1cc(C(=O)N/N=C/c2ccc(O)c([N+](=O)[O-])c2)c(C)n1-c1ccc(F)cc1`, the inhibition is 10% (inactive).

On to `O=C(NCC1CCCO1)C1CCN(C2CCN(C(=O)C3CCCCC3)CC2)CC1` (stereo unspecified), for which the inhibition was 0% (inactive).

As to `CCCCN1C(=O)c2ccc(C(=O)Nc3ccc(S(=O)(=O)N(C)C)cc3)cc2C1=O`, the inhibition is 0% (inactive).

With `O=C(O)/C=C/c1ccc(S(=O)(=O)N2CCCCCC2)cc1`, the inhibition is 0% (inactive).

`COc1ccc(Br)cc1C(=O)Nc1cccc(C)c1C`: the inhibition is -7% (inactive).

`O=C(N/N=C/c1ccco1)c1ccc(NC(=O)C2CC2)cc1`: the inhibition is -4% (inactive).

For `O=C(CCC1CCCN(Cc2ccc(O)c(Cl)c2)C1)NCc1ccccc1F` (stereo unspecified), the inhibition was -1% (inactive).

Take `O=C(CC1NCCc2ccccc21)Nc1cccc(Cl)c1` (stereo unspecified): the inhibition was -1% (inactive).

Take `CCSC1=NCCN1C(=O)c1ccc(S(=O)(=O)N(CC)CC)cc1`: the inhibition is -5% (inactive).

In the case of `O=[N+]([O-])c1cccc(/C([O-])=C(/C(=S)Nc2ccccc2F)[n+]2ccccc2)c1`, the inhibition is -16% (inactive).

On to `COc1ccc(C(CC(=O)Nc2ccc(C)cc2)NC(=O)C(F)(F)F)cc1` (stereo unspecified), for which the inhibition is -9% (inactive).

With `O=C(NC(=S)NC1CCSC1=O)c1ccccc1F` (stereo unspecified), the inhibition is -3% (inactive).

As for `Cc1ccc(C(C)NC(=O)Cn2nc(C)c([N+](=O)[O-])c2C)cc1` (stereo unspecified), the inhibition is -3% (inactive).

With `CC(C)(C)C(=O)CSc1nc2ccccc2o1`, the inhibition is -4% (inactive).

Turning to `O=C(N/N=C/c1cc2c(cc1Br)OCO2)C1COc2ccccc2O1` (stereo unspecified), the inhibition is 1% (inactive).

With `COc1cc(C(=O)N[C@@H](C)C(=O)NCc2ccco2)cc(OC)c1OC`, the inhibition was 1% (inactive).

On to `O=C(c1ccc(Cl)c([N+](=O)[O-])c1)N1CCN(c2ccccc2)CC1`, for which the inhibition was -4% (inactive).

Take `COc1ccc(/C=C2\SC(=S)N(CC(=O)NNC(=O)c3ccncc3)C2=O)cc1`: the inhibition was -1% (inactive).

Turning to `CCNC(=O)COC(=O)CCNC(=O)c1cccc(C)c1`, the inhibition is -4% (inactive).

As to `CN(C)N(C)C(=O)C(O)(c1ccccc1)c1ccccc1`, the inhibition is -2% (inactive).

With `CCN(C(=O)CSc1nc2ccccc2n1CC)C1CCS(=O)(=O)C1` (stereo unspecified), the inhibition is -1% (inactive).

For `CC(=O)c1ccccc1NC(=O)CC1(CC(=O)O)CCCCC1`, the inhibition was -1% (inactive).

Take `Cc1ccc(CC2CC(=O)N(c3nc(C)cc(C)n3)C2=O)cc1` (stereo unspecified): the inhibition was -1% (inactive).

With `CCC(C(=O)OCC(=O)Nc1c(Cl)cc(Cl)cc1Cl)c1ccccc1` (stereo unspecified), the inhibition was -7% (inactive).

On to `CC(C)NC(=O)/C(C#N)=C\c1ccc(N(C)C)c(Br)c1`, for which the inhibition was -2% (inactive).

In the case of `COc1cccc(C2c3[nH]c4ccccc4c3CCN2Cc2cccc(C)n2)c1` (stereo unspecified), the inhibition is -3% (inactive).

Take `COC(=O)c1ccc(C(NC(=O)OCc2ccccc2)/C(C)=C/[C@@H](C)C(=O)NCc2ccc(OC)c(OC)c2)cc1` (stereo partly specified): the inhibition is -7% (inactive).

As for `CC(C)NC(=O)c1ccc(Cl)cc1Cl`, the inhibition was -2% (inactive).

As to `CCOc1ccccc1/C=N/NC(=O)CNC(=O)COc1ccccc1`, the inhibition was 74% (active).

Take `COc1ccc(C2CC(c3ccccc3)=NN2C(=O)COC(=O)COc2ccccc2)cc1` (stereo unspecified): the inhibition was -5% (inactive).

Take `COc1ccc(N(C(=O)c2ccc(C)cc2)S(=O)(=O)c2cccs2)cc1`: the inhibition is -6% (inactive).

Take `CSCc1cc(N2CCOCC2)nc(SCc2ccc(Cl)cc2Cl)n1`: the inhibition is -11% (inactive).
